# For some assays here: Measured potencies and affinities stand elsewhere. Calls of active or inactive are those of the source.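 The calls were made as follows, unless noted: active = dose-response curve with midpoint inside the tested range, moderate steepness, significant amplitude and little compound fluorescence or bead-attachment interference; inactive = the rest.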
# Tests used:
# [1] = target: Cell division control protein 42 homolog (Homo sapiens) (UniProt P60953); assay: activated mutant Cdc42 GTP-binding inhibitors, dose response, biochemical, multiplex bead flow cytometry, Bodipy-FL-GTP (AID 1333;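 active = fitted half-maximal concentration within the tested dose range, moderate curve steepness, a statistically real signal drop, and little compound fluorescence or tag-binding interference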)
# Cell division control protein 42 homolog (Homo sapiens), sequence (P60953 whole entry, looked up): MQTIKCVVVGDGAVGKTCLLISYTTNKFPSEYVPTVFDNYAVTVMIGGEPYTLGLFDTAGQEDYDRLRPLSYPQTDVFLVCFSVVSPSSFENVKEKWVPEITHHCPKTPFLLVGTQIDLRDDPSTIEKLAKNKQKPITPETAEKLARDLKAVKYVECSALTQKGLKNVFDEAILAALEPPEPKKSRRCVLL
# [2] = target: Cell division control protein 42 homolog (Homo sapiens) (UniProt P60953); assay: wildtype Cdc42 GTP-binding inhibitors, dose response, biochemical, multiplex bead flow cytometry, Bodipy-FL-GTP (AID 1334;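 active = fitted half-maximal concentration within the tested range, moderate curve steepness, significant signal drop, and little compound fluorescence or bead-linkage interference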); details: bead-based flow cytometry, Bodipy-FL-GTP binding to GST-Cdc42; at 100 µM (top of the series)
# [3] = test system: Ras-related protein Rab-7a (dog), GTP binding; assay: Rab7 GTP binding inhibitors, potency, dose response, biochemical, wildtype, multiplex bead flow cytometry (AID 1336; call rule not given here)
# [4] = target: Ras-related C3 botulinum toxin substrate 1 (Homo sapiens) (UniProt P63000); assay: wildtype Rac1 GTP binding inhibitors, dose response, biochemical, multiplex bead flow cytometry (AID 1340;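 active = dose curve with midpoint inside tested range, moderate steepness, plateau gap beyond fit error, low compound glow and bead-link interference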); details: GST-Rac1 beads, Bodipy-FL-GTP binding; at 100 µM (top of the series)
# [5] = target: GTPase HRas (Homo sapiens) (UniProt P01112); assay: activated Ras mutant GTP binding inhibitors, dose response, biochemical, multiplex bead flow cytometry (AID 1341);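 also: GST-tagged constitutively activated Ras mutant immobilized on beads and multiplexed with other GTPases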
# [6] = RPL19A-GFP modulators, yeast TOR pathway, confirmation, cell-based, S. cerevisiae, flow cytometry, cherry picks, mother/daughter gates (AID 2270;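 active = GFP response below 50% of the DMSO control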); details: S. cerevisiae RPL19A-GFP strain, 3 h, at 10 µM, stronger effect = lower value, 100 = same GFP as DMSO wells
# [7] = LAP4-GFP expression modulators in yeast, confirmation, cell-based, cherry picks, flow cytometry, mother/daughter gates (AID 2271;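 active = GFP response above 150% of the DMSO control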;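 also: ratio of sample to DMSO plate mean so 100% equals DMSO level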); details: S. cerevisiae LAP4-GFP strain, 3 h, at 10 µM, stronger effect = higher value
# [8] = modulators of MEP2-GFP levels in yeast, confirmation, S. cerevisiae, flow cytometry GFP, cherry picks (AID 2272;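 active = GFP response above 150% of the DMSO control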;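 also: ratio of well signal to plate DMSO mean so 100% equals DMSO level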); details: S. cerevisiae MEP2-GFP strain, 3 h, at 10 µM, stronger effect = higher value
# [9] = AGP1-GFP expression modulators, hit retest, confirmation, cell-based, flow cytometry, S. cerevisiae, cherry picks (AID 2273;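 active = GFP response above 150% of the DMSO level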;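 also: median GFP channel fluorescence over the whole cell population gate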); details: S. cerevisiae AGP1-GFP strain, 3 h, at 10 µM
# [10] = modulators of CIT2-GFP expression in yeast, confirmation, S. cerevisiae, GFP fusion, cherry picks, mother/daughter gates (AID 2274;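 active = GFP response above 150% of the DMSO level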); details: S. cerevisiae CIT2-GFP strain, flow cytometry, 3 h, at 10 µM, stronger effect = higher value
# [11] = measured here: daughter cell gate
# [12] = measured here: mother cell gate
# [13] = measured here: daughter cell gate response
# [14] = measured here: mother cell gate response
smiles,measurement,setting,value
CN1C(=O)N(C)C(=O)C2(Cc3c(ccc4ccccc34)N(C)C2)C1=O,outcome,[1],inactive
same,"fluorescence, percent of control (lower = inhibition)",[2],34.8%
same,outcome,[3],inactive
same,"GTP binding signal, raw median fluorescence (lower = inhibition) (MCF (arbitrary fluorescence units))",[4],230
same,outcome,[5],inactive
COc1ccc(-c2cc(=NCCCCCC(=O)O)c3cc(C)ccc3o2)cc1,outcome,[1],inactive
same,"fluorescence, percent of control (lower = inhibition)",[2],34.9%
same,outcome,[3],inactive
same,"GTP binding signal, raw median fluorescence (lower = inhibition) (MCF (arbitrary fluorescence units))",[4],132
same,outcome,[5],inactive
O=C(O)c1cn(Cc2ccccc2Cl)c2ccccc12,outcome,[1],inactive
same,"fluorescence, percent of control (lower = inhibition)",[2],64.9%
same,outcome,[3],inactive
same,"GTP binding signal, raw median fluorescence (lower = inhibition) (MCF (arbitrary fluorescence units))",[4],34.1
same,outcome,[5],inactive
Cc1sc(-n2c(C)cc(C=C3C(=O)NC(=O)NC3=O)c2C)c(C#N)c1C,outcome,[1],inactive
same,"fluorescence, percent of control (lower = inhibition)",[2],27.5%
same,"GTP binding signal, raw median fluorescence (lower = inhibition) (MCF (arbitrary fluorescence units))",[4],199
same,outcome,[5],inactive
O=C(O)c1cn(Cc2ccccc2F)c2ccccc12,outcome,[1],inactive
same,"fluorescence, percent of control (lower = inhibition)",[2],93%
same,outcome,[3],inactive
same,"GTP binding signal, raw median fluorescence (lower = inhibition) (MCF (arbitrary fluorescence units))",[4],68.4
same,outcome,[5],inactive
CCN(CC)c1ccc(/C=N/c2sc3c(c2C#N)C2CCN3CC2)c(O)c1,outcome,[1],inactive
same,"fluorescence, percent of control (lower = inhibition)",[2],91.1%
same,outcome,[3],inactive
same,"GTP binding signal, raw median fluorescence (lower = inhibition) (MCF (arbitrary fluorescence units))",[4],248
same,outcome,[5],inactive
Cc1nc2c(=O)n(C)c(=O)nc-2n(C)n1,outcome,[3],inactive
same,"GTP binding signal, raw median fluorescence (lower = inhibition) (MCF (arbitrary fluorescence units))",[4],251
same,outcome,[5],inactive
Cc1cc(C)cc(N2C(=O)NC(=O)/C(=C\C=C\c3ccco3)C2=O)c1,outcome,[1],inactive
same,"fluorescence, percent of control (lower = inhibition)",[2],32.8%
same,outcome,[3],inactive
same,"GTP binding signal, raw median fluorescence (lower = inhibition) (MCF (arbitrary fluorescence units))",[4],206
same,outcome,[5],inactive
O=C1CN=C(c2ccccc2F)c2cc(Cl)ccc2N1,GFP response vs DMSO,[6],99.3% (inactive)
same,GFP response vs DMSO,[6]; [11],99%
same,GFP response vs DMSO,[6]; [12],99.1%
same,GFP response relative to DMSO,[7],97.4% (inactive)
same,GFP response relative to DMSO,[7]; [13],98.7%
same,GFP response relative to DMSO,[7]; [14],98.3%
same,GFP response vs DMSO,[8],100% (inactive)
same,"GFP response, % of DMSO",[9],98% (inactive)
same,"GFP response, % of DMSO",[10],107% (inactive)
same,"GFP response, % of DMSO",[10]; [11],105%
same,"GFP response, % of DMSO",[10]; [12],111%
C#C[C@]1(O)CC[C@H]2[C@@H]3CCC4=CC(=O)CC[C@]4(C)[C@H]3CC[C@@]21C,GFP response vs DMSO,[6],97% (inactive)
same,GFP response vs DMSO,[6]; [11],95.9%
same,GFP response vs DMSO,[6]; [12],95.6%
same,GFP response relative to DMSO,[7],103% (inactive)
same,GFP response relative to DMSO,[7]; [13],102%
same,GFP response relative to DMSO,[7]; [14],101%
same,GFP response vs DMSO,[8],107% (inactive)
same,"GFP response, % of DMSO",[9],95.4% (inactive)
same,"GFP response, % of DMSO",[10],95.5% (inactive)
same,"GFP response, % of DMSO",[10]; [11],97.2%
same,"GFP response, % of DMSO",[10]; [12],92.6%

# — PubChem BioAssay
